From PubChem BioAssay come the findings set out here.

The nature of assay [1]: reducers of endogenous Her2 protein level, primary screen, SKBR3 breast tumor cells, AlphaScreen, ATP viability (AID 461;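 active means Her2 level under about 52% in both replicate screens, with viability over 70% of control, limit read from the data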;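 on Her2 level: lower value means less Her2 protein in the cells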;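 on viability: percent of carrier control wells set as 100% viability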). To be noted: 18-24 h, measured here: SKBR3 viability, ATP luminescence, at 10 µM. Background: In Alpha technology, singlet oxygen from a donor bead excites a nearby acceptor bead.
In assay [2] the target is Receptor tyrosine-protein kinase erbB-2 (Homo sapiens) (UniProt P04626). The assay is described as above. As to conditions: 18-24 h, at 10 µM, stronger effect = lower value.
Assay [3] can be described thus: SK-BR-3 cell growth inhibitors, pilot screen, 24 h, human (AID 572;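 active means viability at or below 10% of carrier control in both of two separate runs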;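 further: compound exposure lasted between 18 and 24 h rather than exactly 24 h; 100% = carrier-treated control wells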). To be noted: SK-BR-3 viability, CellTiter-Glo luminescence, at 10 µM, stronger effect = lower value.
Assay [4] in a line: HUVEC growth inhibition – cell-based, human, primary screen (AID 575;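 active means viability at or below 30% in both replicate assays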;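 further: 100% = median of untreated cell wells with 0.1% DMSO on each plate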). As to conditions: HUVEC proliferation, CellTiter-Glo luminescence, 72 h; at 10 µM; stronger effect = lower value. Background: ATP-based viability assays read luminescence as a measure of living cells.
Assay [5] is described as follows: growth inhibitors of H69AR lung tumor, primary screen, human, duplicate replicates (AID 580;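 active means viability at or under a set limit in both replicates, limit being median viability minus 3 SD, cut at about 48% in these data, passing the limit was not always enough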;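 further: 100% = mean luminescence of untreated wells and 0% = no signal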). As to conditions: H69AR lung tumor cells viability, ATP luminescence, 72 h; at 10 µM; stronger effect = lower value.
Assay [6] in a line: reversal of MRP1-mediated doxorubicin resistance, pilot screen, H69AR cells, doxorubicin co-treatment (AID 601;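 active means viability loss from added drug above about 55%, and viability with drug at most 40%, in both replicates, limit read from the data, passing the limit was not always enough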). To be noted: CellTiter-Glo, 72 h, at 10 µM; for differential viability (reversal): stronger effect = higher value.
A short description of assay [7]: 384-well plate pilot, post-Golgi transport modulator project, inhibition of yeast transport mutant growth (AID 636; in the data active means inhibition above about 31%). As to conditions: absorbance 615 nm, about 18 h, stronger effect = higher value.
Assay [8] is described as follows: growth suppression of yeast trafficking mutant, preliminary HTS, modulators of trafficking downstream of Golgi apparatus project, 1536-format plate, OD 615 nm (AID 637; in the data active means inhibition above about 30%). As to conditions: yeast transport mutant growth, absorbance 615 nm, 18 h; stronger effect = higher value.
Assay [9] in a line: OD615 S. cerevisiae growth inhibition, permissive medium, pilot counter-assay, permissive growth control for S. cerevisiae lifespan shortening project (AID 705;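 active means growth inhibition above 25% in both replicates, a cutoff set 3 SD above the mean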). As to conditions: OD615, 24 h, at 10 µM, stronger effect = higher value.
The nature of assay [10]: Restrictive medium S. cerevisiae growth inhibition, OD615, pilot screen of yeast lifespan reduction project, restrictive growth control (AID 706;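 active means growth inhibition above a set limit, 3 SD over mean compound inhibition, in both replicates, cut at about 43% in these data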;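 further: modified DeaD lifespan yeast strain shifted to restrictive glucose medium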). To be noted: OD615, 48 h, at 10 µM, stronger effect = higher value.
Assay [11] can be described thus: viability gain of MRP-1-high H69AR cells under doxorubicin, pilot screen, MRP-1 activator project, CellTiter-Glo, duplicate (AID 807;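 active means viability increase at or above a cutoff of the median across tested compounds plus 3 SD, cut at about 8.5% in these data, passing the limit was not always enough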;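 further: compound pretreatment 18-22 h then 72 h combined with doxorubicin; 0% = doxorubicin alone and 100% = vehicle without doxorubicin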). As to conditions: H69AR viability with doxorubicin, CellTiter-Glo luminescence; at 10 µM; stronger effect = higher value.
Assay [12] is described as follows: growth suppression of beta-catenin knockout HCT116, pilot screen, human colon tumor cells (AID 823;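 active means cell viability at or below a set limit in both duplicate runs, the limit being the all-compound median minus 4 SD, cut at about 23% in these data, passing the limit was not always enough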;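 further: 0% = wells killed by 20 µM Hyamine and 100% = untreated DMSO cell wells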). To be noted: CellTiter-Glo, 60 h, at 10 µM, stronger effect = lower value.
Assay [13] is described as follows: growth suppression of PTEN-deleted HCT116, pilot screen, cell-based, HCT116 clonal line, CellTiter-Glo (AID 824).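 Further: 0% = 20 µM Hyamine control and 100% = vehicle cell control.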 As to conditions: 60 h, at 10 µM, stronger effect = lower value.
Assay [14] in a line: inhibitors of the yeast RAM network, pilot screen, dse1pr::URA3 reporter, 5-FOA selection (AID 869;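 active means inhibition over a set limit, the all-compound mean plus 3 SD, in both replicate runs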;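 further: 0% = DMSO wells with no growth and 100% = 10 µM 1-NA-PP1 with full growth; RAM network block rescues cells from 5-FOA so hits raise OD615 growth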). To be noted: S. cerevisiae dse1pr::URA3 5-FOA growth, OD615, 2 d; at 10 µM; stronger effect = higher value; strain carries analog-sensitive mutant Cbk1 kinase.
Assay [15] is described as follows: RAM signaling pathway blockade in yeast – S. cerevisiae, Pdr1DBD-CYC8 efflux-inhibited sensitized strain, primary screen (AID 1298;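 active means RAM network inhibition above 8.4% in each of two replicates, 3 SD over the compound average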;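 further: 0% = DMSO untreated cells without growth and 100% = 10 µM 1-NA-PP1 full growth; higher means more yeast growth rescued from 5-FOA killing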). To be noted: S. cerevisiae cbk1-as DSE1-URA3 strain, 5-FOA growth OD615, 2 d; at 50 µM; stronger effect = higher value.
Setting [16] is: H69AR cells + 2 uM doxorubicin, measured here: viability with 2 uM doxorubicin, stronger effect = lower value.
Where [17] appears, read: H69AR cells, compound alone cytotoxicity.

Records with an inconclusive call do not appear. Activity calls are given as the source filed them.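 How the source made its calls, unless noted: active means viability at or below 27.92% in each of two runs, the all-compound median minus 4 SD; inconclusive means no clear call, values can overlap the other calls; inactive means the rest.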

Sequence of Receptor tyrosine-protein kinase erbB-2 (Homo sapiens) (P04626 whole entry, looked up): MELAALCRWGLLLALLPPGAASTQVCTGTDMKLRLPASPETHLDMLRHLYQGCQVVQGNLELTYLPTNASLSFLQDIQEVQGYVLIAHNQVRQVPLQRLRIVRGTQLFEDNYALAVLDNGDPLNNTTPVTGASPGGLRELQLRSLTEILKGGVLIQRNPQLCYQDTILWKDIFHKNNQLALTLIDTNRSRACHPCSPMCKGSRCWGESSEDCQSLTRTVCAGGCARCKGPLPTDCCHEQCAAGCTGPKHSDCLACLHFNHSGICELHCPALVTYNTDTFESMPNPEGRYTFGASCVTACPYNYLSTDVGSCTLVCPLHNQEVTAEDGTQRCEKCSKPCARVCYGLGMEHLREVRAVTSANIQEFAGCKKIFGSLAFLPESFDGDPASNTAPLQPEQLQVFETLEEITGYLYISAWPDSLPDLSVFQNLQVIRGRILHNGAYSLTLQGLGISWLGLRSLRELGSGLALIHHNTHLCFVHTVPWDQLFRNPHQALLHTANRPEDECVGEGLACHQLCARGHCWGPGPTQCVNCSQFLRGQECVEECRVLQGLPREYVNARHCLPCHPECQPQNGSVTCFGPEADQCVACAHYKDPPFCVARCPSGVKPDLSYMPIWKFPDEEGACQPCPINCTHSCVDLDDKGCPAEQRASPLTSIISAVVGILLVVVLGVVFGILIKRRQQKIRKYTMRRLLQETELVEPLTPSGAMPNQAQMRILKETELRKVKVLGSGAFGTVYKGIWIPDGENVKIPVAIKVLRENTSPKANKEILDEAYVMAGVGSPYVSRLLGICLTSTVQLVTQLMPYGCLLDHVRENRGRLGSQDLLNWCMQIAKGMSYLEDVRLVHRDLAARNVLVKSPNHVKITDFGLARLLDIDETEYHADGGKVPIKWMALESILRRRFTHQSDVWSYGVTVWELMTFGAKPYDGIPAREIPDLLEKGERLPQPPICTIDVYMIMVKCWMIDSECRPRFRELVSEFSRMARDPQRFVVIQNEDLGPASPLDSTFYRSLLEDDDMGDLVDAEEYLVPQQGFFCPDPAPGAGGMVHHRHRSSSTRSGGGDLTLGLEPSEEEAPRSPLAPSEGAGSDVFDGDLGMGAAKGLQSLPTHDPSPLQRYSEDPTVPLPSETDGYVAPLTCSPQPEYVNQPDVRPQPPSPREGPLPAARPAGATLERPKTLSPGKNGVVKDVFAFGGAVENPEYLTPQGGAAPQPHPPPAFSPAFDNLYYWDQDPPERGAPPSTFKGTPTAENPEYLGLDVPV

As usually defined, the viability is a read-out of living cells in per cent, often relative to untreated cells. A word on the inhibition: it is the drop in the measured response relative to a control, in per cent. On to `CCOc1ccc(C2CC(c3cccc(OC)c3)Nc3nc(N)nn32)cc1` (stereo not given), for which the viability in [1] was 91.5%; in [3], 91.5% (inactive); in assay [4], 95.8% (inactive); in assay [5], 90.7% (inactive); in assay [6] (setting [16]) it was 93%; in [6] (setting [17]) it was 90.7%. Besides, the viability in [12] is 99% (inactive); in assay [13], 87.1% (inactive). Also, the Her2 level in assay [2] was 114% (inactive). In assay [6] (H69AR cells + 2 uM doxorubicin), the differential viability (reversal) was -2.32% (inactive). For the same compound, the inhibition is 3.85% (inactive) in assay [7], 5.5% (inactive) in assay [8] and 1.65% (inactive) in assay [14]. The growth inhibition in [9] was 5.33% (inactive); in assay [10] it was 13.6% (inactive). In [11], the viability increase is -0.23% (inactive). In addition, in assay [15], the RAM network inhibition is 4.8% (inactive).

For the compound `COc1cccc(C2CC(=O)Nc3cc4c(cc32)OCCO4)c1OC(C)C` (stereo not given), the viability in [1] is 99%; in assay [3], 99% (inactive); in assay [4], 84.6% (inactive); in assay [5], 41.2% (active); in assay [6] (setting [16]), 70.7%; in assay [6] (setting [17]) it was 41.2%. Further, the viability was 65.7% (inactive) in assay [12] and 65% (inactive) in [13]. The Her2 level in [2] was 88.5% (inactive). Further, in [6] (H69AR cells + 2 uM doxorubicin), the differential viability (reversal) was -29.5% (inactive). The inhibition was -1.2% (inactive) in assay [7], -3.61% (inactive) in [8] and 0.76% (inactive) in assay [14]. The growth inhibition is -3.68% (inactive) in assay [9] and 0.265% (inactive) in assay [10]. Further, the viability increase in assay [11] is -4.91% (inactive). In assay [15], the RAM network inhibition is 2.97% (inactive).

Consider `CN1CCN(Cc2nc3c(c(=O)[nH]c(=O)n3C)n2CCc2ccccc2)CC1`, for which the viability in assay [1] is 82%; in [3], 82% (inactive); in assay [4] it was 91.2% (inactive); in [5], 93% (inactive); in assay [6] (setting [16]) it was 97.2%; in assay [6] (setting [17]), 93%. Moreover, the viability is 92% (inactive) in [12] and 93.5% (inactive) in assay [13]. In assay [2], the Her2 level was 96% (inactive). Also, the differential viability (reversal) in assay [6] (H69AR cells + 2 uM doxorubicin) was -4.29% (inactive). Moreover, the results for the inhibition in assay [7], in assay [8] and in assay [14] were -6% (inactive), -5% (inactive) and 0.565% (inactive), respectively. In addition, the growth inhibition in assay [9] is -4.41% (inactive); in [10] it was 1.98% (inactive). For the same compound, the viability increase in assay [11] was -4.22% (inactive). Also, the RAM network inhibition in assay [15] was 1.56% (inactive).

With `CCCOc1ccc(N2CC(C(=O)Nc3ccc4c(c3)OCO4)CC2=O)cc1` (stereo not given), the viability was 107% in [1]; 107% (inactive) in assay [3]; 79.3% (inactive) in assay [4]; 86.4% (inactive) in assay [5]; 95.4% in assay [6] (setting [16]); 86.4% in assay [6] (setting [17]). In addition, the viability in assay [12] was 107% (inactive); in assay [13], 102% (inactive). The Her2 level in [2] is 94% (inactive). Moreover, the differential viability (reversal) in assay [6] (H69AR cells + 2 uM doxorubicin) was -9.04% (inactive). Besides, the results for the inhibition in assay [7], in assay [8] and in assay [14] were -4.13% (inactive), -1.67% (inactive) and 2.89% (inactive), respectively. In addition, the growth inhibition in assay [9] is -11.2% (inactive); in assay [10], 12.3% (inactive). Also, the viability increase in assay [11] is -2.44% (inactive). The RAM network inhibition in assay [15] is 2.77% (inactive).

Consider `Cc1cccc(-n2ncc3c(N4CCC5(CC4)OCCO5)ncnc32)c1`, for which the viability was 106% in assay [1]; 106% (inactive) in assay [3]; 76% (inactive) in assay [4]; 42.6% (active) in [5]; 53.8% in assay [6] (setting [16]); 42.6% in assay [6] (setting [17]). Further, the viability in assay [12] is 78% (inactive); in assay [13] it was 59.5% (inactive). The Her2 level in assay [2] was 92.5% (inactive). In addition, the differential viability (reversal) in assay [6] (H69AR cells + 2 uM doxorubicin) was -11.1% (inactive). The inhibition is -4.4% (inactive) in assay [7], -9.33% (inactive) in [8] and 1.75% (inactive) in assay [14]. For the same compound, the growth inhibition is -2.87% (inactive) in [9] and -15.6% (inactive) in assay [10]. The viability increase in [11] is -7.22% (inactive). The RAM network inhibition in [15] is 3.86% (inactive).
